Screens deposited in PubChem by National Center for Advancing Translational Sciences (NCATS).
Hits are enriched below; roughly 7.4% of the tested compounds scored in any of these assays.
hNpr1 antagonist – blocks ANP-stimulated signaling of human Npr1 receptor; HEK293 hNpr1 GloSensor cGMP, ANP-stimulated luminescence; Potency, µM (doses to about 46.3 µM), inactives show at the highest dose activity change, negative = inhibition, hits mostly inhibitors; 1.6% of 76,000 active; calls by dose curve; note: nearly all actives have a fitted effect of over 60% in size
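HEK293 cells stably expressing human Npr1 and cGMP GloSensor pGS-40F, loaded 2 h with 2% GloSensor reagent, given compound 30 min at room temperature. Luminescence read before and 20 min after 0.1 nM hNppA.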
HEK293 tox – kills HEK 293 cells | HEK 293 viability, ATP luminescence (CellTiter-Glo), 48-72 h | Potency, µM (top dose mostly 115 µM), inactives show top-dose activity change, negative = cytotoxicity, most hits filed as inhibitors | 6.6% of 94,000 active | AID 1345083; note: nearly all actives have a fitted effect of over 60% in size
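CellTiter-Glo luminescence (cellular ATP) was read after 48 or 72 hr of compound exposure at 37 degree Celsius. Cells were HEK 293 plated at 250 cells/well.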
FLuc inh – blocks purified firefly luciferase enzyme activity; P08659; purified P. pyralis luciferase, luminescence, biochemical; Potency, µM (top dose mostly 115 µM), hits mostly inhibitors; 2.5% of 76,000 active; note: nearly all actives have a fitted effect of over 65% in size
Target sequence (P08659 whole entry, looked up): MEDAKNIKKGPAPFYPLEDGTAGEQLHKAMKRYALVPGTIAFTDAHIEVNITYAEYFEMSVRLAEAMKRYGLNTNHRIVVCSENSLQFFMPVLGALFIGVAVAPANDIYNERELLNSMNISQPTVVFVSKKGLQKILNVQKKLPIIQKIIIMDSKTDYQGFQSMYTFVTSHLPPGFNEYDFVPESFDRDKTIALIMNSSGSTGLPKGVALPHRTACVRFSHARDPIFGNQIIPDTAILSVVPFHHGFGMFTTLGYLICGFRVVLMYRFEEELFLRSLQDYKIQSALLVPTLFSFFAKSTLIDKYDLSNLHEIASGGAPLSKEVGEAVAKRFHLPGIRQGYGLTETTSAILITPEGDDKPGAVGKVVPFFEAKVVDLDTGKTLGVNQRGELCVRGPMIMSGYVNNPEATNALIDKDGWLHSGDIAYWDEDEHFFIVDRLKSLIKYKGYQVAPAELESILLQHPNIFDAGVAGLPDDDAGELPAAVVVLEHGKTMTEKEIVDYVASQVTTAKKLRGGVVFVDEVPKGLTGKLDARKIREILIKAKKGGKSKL
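Cell-free enzyme assay, 10nM P. pyralis luciferase, luciferin and ATP each at 10uM. Inhibition profiled over a 6-point titration, read as luminescence.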
SNCA expr inh – SNCA gene expression inhibition; Potency, µM (highest dose often 57.2 µM), inactives show top-dose activity change, negative = inhibition, usual class: inhibitors; AID 1671194; HEK-293 SNCA-luciferase knock-in, luminescence, 24 h; 0.17% of 140,000 active;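 note: plate controls were DMSO cells for no effect and cell-free wells for full effect; nearly all actives have a fitted effect of over 45% in size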
3T3 cytotox – kills NIH 3T3 cells. AID 1345082. Potency, µM (doses to about 96.7 µM), inactives show at the top dose activity change, negative = cytotoxicity, usual class: inhibitors. 4.3% of 94,000 active. NIH 3T3 viability, CellTiter-Glo ATP luminescence, 48-72 h; note: nearly all actives have a fitted effect of over 55% in size
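Viability of NIH 3T3 cells after 48 or 72 hr compound treatment at 37 °C was assessed by CellTiter-Glo, with luminescence imaged following a 10 min room-temperature step.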
SNCA viab count – reduces viability of HEK-293 SNCA reporter cells. HEK-293-SNCA-luc viability, GF-AFC fluorescence, 24 h. Potency, µM (doses to about 57.1 µM), inactives show at the top dose activity change, negative = cytotoxicity, most hits filed as cytotoxic. 0.12% of 150,000 active. AID 1671193;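 note: 0% = DMSO-treated cells and -100% = medium-only wells without cells; nearly all actives have a fitted effect of over 30% in size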
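HEK-293-SNCA-luc cells (1500/well) plated 24 h, then exposed 24 h to a dilution series; GF-AFC added 30 min at 37C, fluorescence 405/540 nm; normalised to medium-only and DMSO wells, Hill fit.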
An asterisk follows results filed as active; i = inactive; u = inconclusive; x = no result given; ! = not active in a repeat; [ ] = remark or other dose. Unless noted, calls come from the whole dose curve; as a rule, active = well fitted curve in the direction sought with a large enough effect; inconclusive = small, poorly fitted or top-dose-only effect, or another doubt; inactive = no such curve, though single readings can be large; an effect the other way counts as inactive or inconclusive. Unless noted, % is set by controls: 0 for no effect and ±100 for the full control effect; potency is the fitted concentration of half-maximal effect.

SMILES	hNpr1 antagonist	HEK293 tox	FLuc inh	SNCA expr inh	3T3 cytotox	SNCA viab count
COc1ccccc1Cn1c(=O)c(C(=O)N(C)C)nc2cccnc21	x	-1.0%[172 µM]	x	7.2%[87.6 µM]	-16.7%[138 µM]	8.8%[87.6 µM]
Cn1nc(C(=O)N2CCC3(CC2)N=C(c2ccc(Br)cc2)NO3)c2ccccc21	u	u	i	u	u	-17.2%
O=C(NCc1cccnc1)c1cn2cc(-c3ccc(F)cc3)sc2n1	x	u	x	25.9%	u	3.1%
COc1ccc(CCNC(=O)C2CCCN(Cc3cccc(-c4ccc(F)cc4F)c3)C2)cc1 (stereo not given)	x	10µM*	x	u	u	-28.0%
Cc1nc(CCC(=O)N(C)CC2CCN(CCc3cccc(F)c3)CC2)n[nH]1	4.5%	2.0%	i	3.9%	4.8%	-5.0%
O=[S+]([O-])(c1cccs1)N1CC(Oc2ccc(F)cc2F)C1	x	u	x	-1.1%	u	-0.9%
Fc1ccc(-c2ccc3ncc(Nc4ccccn4)n3n2)cc1	-12.7%[70.6 µM]	89.1µM*	i	29.8%[87.6 µM]	u	4.1%[87.6 µM]
COc1cccc(-c2cccc(C(=O)N3CCN(C(=O)c4ccccc4C)CC3)c2)c1	x	u	x	-6.2%	u	-10.9%[12.5 µM]
CN(Cc1cccnc1)c1ccc2ncc(Nc3ccc(F)cc3)n2n1	u	79.4µM*	i	-28.5%[87.6 µM]	u	3.9%[87.6 µM]
CN1CCCCCC(O)c2cc(C(=O)NC3CCN(Cc4ccccc4)CC3)ccc21 (stereo not given)	u	11.2µM*	i	-20.2%	u	u
COc1ccc(C(=O)NC2CCCN(c3cc(-c4ccc(Cl)cc4)[nH]n3)C2)cc1 (stereo not given)	-25.0%	u	u	13.8%	35.5µM*	-23.0%
CCN1CCC(N2CCC(N3C(=O)C4(CCCCC4)C3c3ccncc3)CC2)CC1 (stereo not given)	x	-4.2%	x	17.4%	-27.1%	11.9%
COc1ccc(CN2C(=O)CO[C@H]3CN(c4nccc(C)n4)C[C@H]32)cc1	3.3%[70.6 µM]	-6.4%[172 µM]	i	-16.9%[87.6 µM]	-17.9%[174 µM]	1.4%[87.6 µM]
NC(=O)Cc1c[nH]c2ncc(-c3ccc4c(c3)OCO4)cc12	-4.1%[70.6 µM]	-11.2%[172 µM]	63.1µM*	12.6%[87.6 µM]	44.7µM*	10.8%[87.6 µM]
CCC1Oc2ccc(NC(=O)Cc3ccc(OC)cc3)cc2CN(Cc2ccc3c(c2)OCO3)C1=O (stereo not given)	-12.1%	22.4µM*	i	u	u	-26.9%
COc1cccc(-c2nc(-c3c(C)noc3C)cc3c2cc(C)n3CCN(C)C)c1OC	-11.5%[70.6 µM]	u	i	32.0%[87.6 µM]	u	-17.6%[87.6 µM]
Cc1ccc(-c2cccc(CN3CCCC(c4nc5ccc(C)cc5c(=O)[nH]4)C3)c2)c(C)c1 (stereo not given)	-1.7%	35.5µM*!	i	-25.8%	u	-4.0%
Cc1cccc(-c2cccc(NC(=O)C3CCCN(C(=O)c4cccc(C)n4)C3)c2)c1 (stereo not given)	-1.7%	u	25.1µM*	84.0%	u	-18.3%
COc1ccc2nc(N(Cc3cccnc3)C(=O)COc3ccccc3)sc2c1	x	x	x	128.0%	x	-12.3%
CC(C)C[C@H](NC(=O)[C@@H](NC(=O)c1cccc(-c2ccccc2)n1)[C@@H](C)O)B(O)O	x	x	x	0.0607µM*	x	0.0474µM*!
COc1cccc(CCC(=O)NCCC2CCN(C(=O)Nc3ccc(F)cc3)CC2)c1	x	u	x	-19.7%	-32.7%	2.3%
CC(NC(=O)C1CCN(c2nccc(Nc3ccccc3Cl)n2)CC1)c1ccc(F)cc1 (stereo not given)	x	39.8µM*	x	u	31.6µM*	-29.7%
Cc1cccc2c1nc1n2[C@@H](CNCc2nc3ccccc3n2C)COC1	u	u	i	3.1%[87.6 µM]	100µM*	-4.5%[87.6 µM]
CCOC(=O)c1oc2ccc(S(=O)(=O)NCC3Cn4cccc4C(=O)N3C)cc2c1C (stereo not given)	u	39.8µM*	i	-20.7%	-25.5%	5.0%
CC(C)[C@H](CO)Nc1nc(Nc2cccc(Cl)c2)c2ncn(C(C)C)c2n1	x	x	x	4.8%	x	24.1µM*
SMILES	hNpr1 antagonist	HEK293 tox	FLuc inh	SNCA expr inh	3T3 cytotox	SNCA viab count
CC(c1ccc(-c2ccc(N(C)C)nn2)cc1)N(C)C (stereo not given)	u	2.7%	15.8µM*	u	-11.3%	-5.1%
CC(C)NC(=O)[C@@H]1C[C@H](N)CN1C(=O)c1cccc(S(C)(=O)=O)c1	3.9%	2.8%	i	u	-4.1%	-1.3%
Fc1ccccc1-c1noc(-c2nc(Cc3ccccc3)no2)n1	4.5%	0.3%	20µM*	61.5%	-0.5%	9.9%
COc1cccc(CN2CCCCCCNC(=O)CC2c2ccccc2)c1OC (stereo not given)	1.4%	44.7µM*	i	u	39.8µM*	-24.7%
O=C1NC2(CCN([S+](=O)([O-])c3cccs3)C2)Oc2ccccc21 (stereo not given)	6.6%	-23.3%	i	-24.7%	-20.4%	1.0%
Cc1ccc(-c2nccn3cc(C(=O)NCC(C)C)nc23)cc1	-8.3%	39.8µM*	i	-15.5%	u	-1.9%
CCC(CC)CN1C[C@]23C=C[C@H](O2)C(C(=O)N(C)Cc2nccs2)C3C1=O (stereo not given in full)	3.3%	3.2%	i	5.6%	-8.4%	6.1%
Cc1ccc(C(=O)NC2CCCN(c3cc(-c4ccc(Cl)cc4)[nH]n3)C2)cn1 (stereo not given)	-3.8%	28.2µM*	u	0.5%	u	-23.9%
Cc1cc2ncc(C(=O)NC3CCCCCC3)cn2n1	x	4.6%[172 µM]	x	4.1%[87.6 µM]	2.8%[138 µM]	2.3%[87.6 µM]
Cc1ncsc1CN1CCCCC1c1nc(CCOCC2CC2)no1 (stereo not given)	u	u	i	-32.8%	-35.6%	1.5%
COc1ccc(C2Cn3nnc(C(=O)N4CCC(C(=O)Nc5cccc(Cl)c5)CC4)c3CO2)cc1 (stereo not given)	0.2%	-27.0%	i	u	-5.9%	-12.7%
COc1ccc(Nc2cc(C)c3cc(NC(=O)c4ccccc4Cl)ccc3n2)cc1	x	x	x	-2.0%	x	-14.5%
COc1ccc(-c2ccc3ncc(Nc4ccccc4)n3n2)cc1OC	0.8%[70.6 µM]	35.5µM*	i	21.6%[87.6 µM]	20µM*	u
COc1cc(C(=O)NC2CCN(c3cc(-c4ccc(Cl)cc4)[nH]n3)C2)cc(OC)c1OC (stereo not given)	-1.5%	u	i	-4.4%	u	-10.3%
CC(C)NC(=O)C[C@@H]1CCNC[C@@H]1Cc1cc(-c2ccc(C(C)(C)C)cc2)on1	3.7%[70.6 µM]	39.8µM*	i	-13.7%[87.6 µM]	35.5µM*	-11.1%[87.6 µM]
